From PubChem
The sample as a whole holds a higher share of hits than the screen did.
HT1080-NT tox: kills 2HG-producing HT-1080-NT fibrosarcoma cells | HT-1080-NT fibrosarcoma viability, CellTiter-Glo ATP luminescence, 48 h | Potency, µM (highest dose often 46.1 µM), for the others: top-dose activity, negative = less viability, most hits filed as cytotoxic | 360,000 tested, 1.6% active;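 note: NT is the 2HG producing partner of a matched IDH1 knockdown line; potency is the fitted concentration of half-maximal effect; 0% = DMSO-treated cells and -100% = media-only wells without cells; nearly all actives have a fitted effect of over 55% in size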
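HT-1080-NT fibrosarcoma cells (2HG-overproducing), 750 cells/well in RPMI with 5% FBS, dosed after 2 h and incubated 48 h at 37C. CellTiter-Glo luminescence normalized to DMSO and no-cell wells; concentration-response curves fitted and classed.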
12-LOX inh: inhibitors of human 12S-lipoxygenase ALOX12. AID 1671190. Potency, µM (doses to about 108 µM), without a hit: at the highest dose activity change, negative = inhibition, most hits filed as inhibitors. purified 12hLO, xylenol orange hydroperoxide absorbance. 580,000 tested, 1.1% active; note: potency is the fitted concentration of half-maximal effect
Target sequence (P18054 whole entry, looked up): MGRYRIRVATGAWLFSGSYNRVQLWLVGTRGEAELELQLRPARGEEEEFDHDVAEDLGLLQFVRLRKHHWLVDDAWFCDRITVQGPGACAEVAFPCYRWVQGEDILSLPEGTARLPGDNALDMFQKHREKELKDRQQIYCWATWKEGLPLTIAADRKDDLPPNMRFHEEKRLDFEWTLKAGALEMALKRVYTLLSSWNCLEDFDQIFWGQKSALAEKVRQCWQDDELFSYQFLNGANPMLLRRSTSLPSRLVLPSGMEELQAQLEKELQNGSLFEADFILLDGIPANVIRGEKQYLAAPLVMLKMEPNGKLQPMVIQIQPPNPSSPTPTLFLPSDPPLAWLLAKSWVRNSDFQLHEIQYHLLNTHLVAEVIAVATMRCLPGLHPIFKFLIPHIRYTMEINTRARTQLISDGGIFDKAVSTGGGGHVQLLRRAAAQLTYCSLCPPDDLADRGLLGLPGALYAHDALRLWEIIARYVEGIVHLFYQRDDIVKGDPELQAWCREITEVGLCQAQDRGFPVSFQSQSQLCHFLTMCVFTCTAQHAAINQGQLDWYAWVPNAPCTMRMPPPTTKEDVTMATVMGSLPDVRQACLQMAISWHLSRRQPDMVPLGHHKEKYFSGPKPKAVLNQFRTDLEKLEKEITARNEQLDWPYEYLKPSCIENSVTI
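Hydroperoxide product was detected by ferrous iron/xylenol orange as the 573 to 405 nm absorbance ratio. Arachidonic acid at 40 uM (final) was turned over for 30 min at room temperature by 150 nM human 12hLO, pH 7.0 Hepes buffer, after 15 min compound preincubation.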
HT1080 IDH1KD tx: kills HT-1080 cells with IDH1 knockdown | HT-1080 IDH1 knockdown viability, ATP luminescence, 48 h | Potency, µM (titrated, usually from 46.1 µM), without a hit: at the top dose activity, negative = toxicity, usual class: cytotoxic | 360,000 tested, 2% active;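 note: potency is the fitted concentration of half-maximal effect; 0% = DMSO wells and -100% = cell-free medium wells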
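Assay cells: HT-1080 with IDH1 knockdown, 750 per well, RPMI/5% FBS. Exposure: 48 h at 37 °C following 2 h pre-incubation. Read: CellTiter-Glo luminescence; fitted concentration-response, curve class assigned.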
DT40 TDP1 no CPT: qHTS for Inhibitors of human tyrosyl-DNA phosphodiesterase 1 (TDP1): qHTS in cells in absence of CPT. Potency, µM (doses to about 46.2 µM), inactives show at the top dose activity change, negative = growth inhibition, actives largely listed as inhibitors. 420,000 tested, 15% active. DT40 Tdp1-/- hTDP1 cells, no CPT, ATP luminescence, 48 h; note: potency is the fitted concentration of half-maximal effect; nearly all actives have a fitted effect of over 55% in size
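Chicken DT40 Tdp1-/- cells stably complemented with human TDP1 were seeded at 400 cells/well with DMSO in place of 20 nM camptothecin. After compound pinning, cells grew at least 48 hr at 37 °C; viability read by CellTiter-Glo luminescence.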
IL1B secr inh: inhibitors of inflammasome signaling (IL-1 beta secretion); THP-1 LPS/ATP IL-1B secretion, AlphaLISA, 16 h; active compounds read low; 360,000 tested, 4.7% active; activity change, % at 57.5 µM; in the data active = activity change below about -50%; inconclusive = mostly about -30% to -49%
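Secreted IL-1B measured by AlphaLISA bead assay after 16 h compound exposure of THP-1 cells; compounds (final up to 57.5 uM) added 1 h before LPS (250 ng/mL) and ATP (1.25 mM) stimulation; lower signal means less secretion.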
TDP1 cell CPT: DT40-hTDP1 cell growth loss with CPT; chicken DT40 Tdp1-/-;hTDP1 cells + 20 nM CPT, ATP luminescence, 48 h; AID 686979; 420,000 tested, 12% active; Potency, µM (top dose mostly 46.2 µM), for inactives: top-dose activity change, negative = growth inhibition, usual class: inhibitors; note: potency is the fitted concentration of half-maximal effect; nearly all actives have a fitted effect of over 55% in size
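Cell growth measured by CellTiter-Glo luminescence after a minimum 48 h, 37 C compound exposure with 20 nM CPT in Tdp1-knockout DT40 cells stably expressing hTDP1, seeded 400/well; qHTS titration format.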
Starred values were filed as active, the others as inactive; ? = inconclusive; . = no result shown; [ ] = dose if it differs, or a comment. Unless noted, calls come from the whole dose curve; as a rule, active = well fitted curve in the direction sought with a large enough effect; inconclusive = small, poorly fitted or top-dose-only effect, or another doubt; inactive = no such curve, though single readings can be large; an effect the other way counts as inactive or inconclusive. Unless noted, % is set by controls: 0 for no effect and ±100 for the full control effect.

SMILES | HT1080-NT tox | 12-LOX inh | HT1080 IDH1KD tx | DT40 TDP1 no CPT | IL1B secr inh | TDP1 cell CPT
Fc1cccc(CSc2ccc(-c3ccc4c(c3)OCO4)nn2)c1 | -28% | -23% | ? | -5% | -2 | 0%
COc1ccc(Cn2nnc(C(=O)Nc3ccc(F)c(F)c3)c2N)cc1Br | . | -25% | . | . | . | .
CN1C(=O)C(c2ccccc2)CC12CCN(Cc1ccc(F)c(F)c1)CC2 (stereo not drawn) | . | -1% | . | . | . | .
CCN1/C(=C/c2ccc3cc(C)cc(C)c3[n+]2CC)Sc2cc(C)ccc21 | 7.3µM* | 40µM* | ? | 0.18µM* | -97* | 0.65µM*
CCCC[C@@H]1CC2=C(C(=O)OC(C)(C)O2)[C@H](c2ccc(C(C)C)cc2)O1 | ? | ? | -25% | ? | 48 | -29%
Cc1ccccc1OCc1nc(-c2ccc(NC(=O)c3ccco3)cc2)no1 | -14% | 9% | -20% | 23µM* | 0 | ?
CC(=O)NC12CC3CC(C1)CC(C(=O)NCCc1ccc(F)cc1)(C3)C2 | . | 42% | . | . | . | .
Clc1ccc(COn2c(-c3ccccc3)nc3ccccc32)cc1 | -5% | -6% | 0% | 23µM* | ? | ?
N#Cc1nc(C2CC2)oc1N1CCN(CC(=O)NC(=O)NC2CC2)CC1 | . | -5% | . | . | . | .
CC(C)c1noc(CCC(=O)NC(C)c2ccccn2)n1 (stereo not drawn) | . | 32% | . | . | . | .
CCOC(=O)CCN(CC1CC1)C(=O)c1cccs1 | . | -35% | . | . | . | .
O=C(c1ccc2ncsc2c1)N1CCN(c2nc3ccc(F)cc3s2)CC1 | . | 1% | . | . | . | .
CCOC(=O)CC1(CC)Oc2ccccc2N1S(=O)(=O)c1ccc(C)cc1 (stereo not drawn) | ? | -2% | ? | ? | 1 | 23µM*
CCc1noc(-c2cn(C3CCCN(C(=O)c4cc(Cl)ccc4F)C3)nn2)n1 (stereo not drawn) | . | 57% | . | . | . | .
COc1cccc(CNc2cc(C)nc3nc(-c4ccc(C)cc4)nn23)c1 | . | -13% | . | . | . | .
Cc1ccc(-c2cc(-c3ccccc3[N+](=O)[O-])[nH]n2)c(O)c1 | -14% | ? | ? | ? | 30 | ?
CCc1ccccc1Nc1nn2c(=O)c3ccc(C(=O)NCCC4=CCCCC4)cc3nc2s1 | . | 0% | . | 15µM* | . | 16µM*
O=c1[nH]nc(-c2ccco2)c2c1Nc1nnnn1C2c1cccc(F)c1 (stereo not drawn) | . | 2% | . | . | . | .
O=S(=O)(NCC1CCN(c2ccc(S(=O)(=O)N3CCOCC3)cc2)CC1)c1ccc(F)cc1 | -22% | ? | -17% | 21µM* | -5 | 23µM*
COc1ccc2c(CNCc3ccc(C)o3)c(C(=O)O)n(Cc3ccccc3)c2c1 | . | -4% | . | ? | . | -27%
CC1(C)CCCN(Cc2c(O)ccc3c(=O)c(-c4nc5ccccc5s4)c(N)oc23)C1 | ? | 14% | -5% | 13µM* | 55 | 18µM*
COc1ccc2c(c1)Cc1sc(NC(C)=O)nc1-2 | -4% | ? | 3% | 4% | -21 | -13%
COc1cccc(CNC(=O)CN2C(=O)N(c3ccccc3C)S(=O)(=O)c3ccccc32)c1 | . | -49% | . | . | . | .
C/C(=N\NC(=O)c1cc2ccccc2cc1O)c1cc2ccccc2o1 | ? | -12% | ? | 15µM* | 101 | ?
c1cc(SSc2ccncc2)ccn1 | 3% | 6.3µM* | -17% | 16µM* | ? | ?
SMILES | HT1080-NT tox | 12-LOX inh | HT1080 IDH1KD tx | DT40 TDP1 no CPT | IL1B secr inh | TDP1 cell CPT
CCCCN1CC(c2nc3ccccc3n2Cc2cccc3ccccc23)CC1=O (stereo not drawn) | . | -19% | . | . | . | .
CC12CC3CC(C)(C1)CC(C(=O)NC1CCCC1)(C3)C2 | . | 33% | . | . | . | .
Clc1ccc(C(c2nnnn2CCc2ccccc2)N2CCSCC2)cc1 (stereo not drawn) | -1% | -6% | -11% | ? | ? | ?
C=CCOc1ccc(C(c2c(C(=O)O)[nH]c3ccccc23)c2c(C(=O)O)[nH]c3ccccc23)cc1 | -6% | 28µM* | 0% | -8% | 39 | 12%
CCOc1ccc(/C=C/c2nc(C#N)c(N3CCC(C(N)=O)CC3)o2)cc1 | . | 4% | . | . | . | .
CCN1CCc2c(sc(NC(=O)c3ccc(S(=O)(=O)N(C)c4ccccc4)cc3)c2C(=O)NC)C1 | -21% | . | -24% | 21µM* | 0 | 16µM*
O=C(/C=C/c1ccc(-c2ccccc2Cl)o1)c1ccc2ccccc2c1 | . | 1µM* | . | . | . | .
O=C(Nc1cccc(F)c1)c1nnc(CSCC(=O)N2CCOCC2)s1 | . | -23% | . | . | . | .
Cc1ccc(/C=C2\SC(=S)N(C(Cc3ccccc3)C(=O)O)C2=O)cc1 (stereo not drawn) | 6% | 35µM* | -1% | -5% | 22 | 0%
CCCCC(=O)N(C)c1c(CC)nc2c(OCCC)cccn12 | 1% | -4% | 0% | -23% | 17 | -29%
Oc1ccccc1C1=NC(c2ccccc2)NC(c2ccccc2)C1 (stereo not drawn) | 15% | 10% | 0% | 18µM* | ? | ?
O=C(CCN1CCCCCC1)c1ccccc1 | 12% | 0%[57.4 µM] | 3% | 3.7µM* | -3 | 3.3µM*
O=C(CSc1nc2c([nH]c3ccccc32)c(=O)n1-c1cccc(C(F)(F)F)c1)N1CCc2ccccc21 | . | -10% | . | 8.2µM* | . | 7.3µM*
Cc1ccc(S(=O)(=O)CC(=O)c2ccc(Cl)cc2)cc1C | . | 1% | . | . | . | .
Cc1cccc(C)c1NC(=O)Cn1cc(C(=O)c2ccco2)c2ccccc21 | . | -19% | . | ? | . | ?
Cc1ccc([C@H]2N[C@]3(CCCN(Cc4ccc(F)cc4)C3=O)[C@H]3C(=O)N(Cc4ccccc4)C(=O)[C@@H]23)cc1 | -2% | 14µM* | -2% | ? | -24 | ?
COc1ccc(NC(=O)Cn2cc(S(=O)(=O)Cc3ccc(F)cc3)c3ccccc32)cc1OC | . | 50µM* | . | ? | . | ?
COc1cccc(C#CC2=CC(=O)CC(C)(C)C2)c1 | -28% | -22% | ? | 2.9µM* | . | 5.8µM*
O=C(c1ccc2nc[nH]c2c1)N1CCN(c2ncc(C(F)(F)F)cc2Cl)CC1 | -1% | 0% | -15% | 18µM* | -14 | 15µM*
CCCCCCCCNc1ncnc2ccccc12 | ? | . | ? | 0.26µM* | -61* | 0.29µM*
